According to PubChem BioAssay AID651599 (National Center for Advancing Translational Sciences (NCATS), 2012):
Records with an inconclusive call do not appear. Entries that show only a call come without a potency. Activity calls are given as the source filed them. Calls come from the whole dose curve; as a rule, active = well fitted inhibition curve with a large enough effect; inconclusive = small, poorly fitted or top-dose-only effect; inactive = no such curve, though single readings can be large or run the other way.

Target: Tumor susceptibility gene 101 protein (Homo sapiens) (UniProt Q99816)
Sequence (Q99816 whole entry, looked up): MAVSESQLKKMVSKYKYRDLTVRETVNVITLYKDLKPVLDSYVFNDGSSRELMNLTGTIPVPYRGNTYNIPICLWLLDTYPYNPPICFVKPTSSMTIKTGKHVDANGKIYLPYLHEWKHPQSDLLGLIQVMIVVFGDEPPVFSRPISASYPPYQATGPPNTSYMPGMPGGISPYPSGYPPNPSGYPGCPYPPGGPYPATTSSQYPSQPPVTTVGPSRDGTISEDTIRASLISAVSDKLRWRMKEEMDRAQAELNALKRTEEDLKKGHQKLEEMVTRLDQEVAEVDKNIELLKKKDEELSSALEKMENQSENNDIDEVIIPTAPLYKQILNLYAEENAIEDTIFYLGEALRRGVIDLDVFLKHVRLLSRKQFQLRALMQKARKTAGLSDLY
Test: qHTS Assay for Iinhibitors of HIV-1 Budding by Blocking the Interaction of PTAP/TSG101: Hit Validation in TR assay
Settings: Tsg101 binding domain + Texas Red-labeled PTAP peptide, fluorescence polarization, 20 min; series mostly up to 57.5 µM
Method in brief: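 Texas Red-PTAP peptide (50 nM) binding to Tsg101 binding domain (10 uM), both final, in pH 7.5 HEPES buffer, read as polarization after 20 min at room temperature; compounds pinned before peptide addition.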
Potency is the fitted concentration of half-maximal effect.

SMILES	Potency
CC(C)(C)c1ccc(C2C3=C(CCCC3=O)NC3=C2C(=O)c2ccccc23)cc1 (centres undefined)	inactive
CCn1c(/C=C/c2cc[n+](C)cc2)nc2ccccc21	inactive
O=C(NCc1ccccc1Br)c1cccc2c1C(=O)c1ccc(N3CCC(Cc4ccccc4)CC3)cc1S2(=O)=O	inactive
CN1CC=C2C(C#N)=C(N)C(C#N)(C#N)[C@H](c3ccoc3)[C@H]2C1	inactive
CCN(CC)CCCNc1ccc2ncn3c4ccc(O)cc4c(=O)c1c23	inactive
Nc1c(C(=O)Nc2ccc(F)cc2)sc2nc(-c3cccs3)cc(C(F)(F)F)c12	inactive
CCCNc1c(F)c(F)c2c(C)c3ccccc3nc2c1F	inactive
CCOC(=O)Cn1c(=O)c(-c2cc(Br)ccc2N)nc2ccccc21	inactive
CSC1=NSC2=NC(=O)/C(=C/c3coc4ccc(O)cc4c3=O)C(=N)N12	inactive
CC(=O)Nc1ccc2nc3c(=O)[nH]c(=O)[nH]c3nc2c1	inactive
COCCCNC(=O)c1ccc2c3c(onc13)-c1ccccc1C2=O	inactive
Cc1cc(NS(=O)(=O)c2ccc(NC(=O)COc3c(C)cc(Br)cc3C)cc2)no1	inactive
O=c1[nH]nc(-c2ccc(F)cc2)cc1Cc1ccc(F)cc1	inactive
O=c1[nH]c2c(s1)C=Nc1ccccc1N2	inactive
O=S(=O)([N-]c1nc2ccccc2nc1-[n+]1ccc(-c2ccncc2)cc1)c1ccccc1	inactive
O=c1[nH]c(S)c(/C=C2\C=Nc3ccccc32)s1	inactive
Nc1ccc2c(c1)C/C(=C/c1ccco1)C2=O	inactive
CC1=CC(=C(C#N)c2nc3ccccc3s2)C=C(C)N1c1ccc(F)cc1F	inactive
CSc1ccc(C2C(C(=O)c3ccco3)=C(O)C(=O)N2c2nnc(SC)s2)cc1 (centres undefined)	inactive
O=C(OCCN1C(=O)c2cccc3c(N4CCOCC4)ccc(c23)C1=O)c1ccc(Cl)cc1Cl	inactive

SMILES	Potency
C/C(=N/NC(=O)c1ccncc1)c1cc2ccc(O)cc2oc1=O	inactive
CCCCNC(=O)C(C#N)c1nc2ccccc2nc1N1CCN(Cc2ccc3c(c2)OCO3)CC1 (centres undefined)	inactive
O=c1[nH]c(=O)n(-c2cc(Br)c(O)c(Br)c2)cc1Br	inactive
Oc1ccc2ccc3cccc[n+]3c2c1	inactive
Cc1ccccc1-c1ccc(/C=C2/SC(N3CCOCC3)=NC2=O)o1	inactive
CC(=O)Nc1ccc2cc3ccc(NC(C)=O)cc3nc2c1	inactive
CCSc1nnc(-c2sc3nnc(-c4ccccc4)c(-c4ccccc4)c3c2N)o1	inactive
O=C(O)[C@@H]1[C@H]2C[C@H]3c4[nH]c5ccccc5c4CCN3C[C@@H]2CC[C@@H]1O	13 µM (active)
S=C(Nc1ccc(N2CCOCC2)cc1)Nc1ccc2nc(-c3ccco3)c(-c3ccco3)nc2c1	inactive
O=C(NCCc1ccc(F)cc1)c1cccc2c1C(=O)c1ccc(N3CCC(Cc4ccccc4)CC3)cc1S2(=O)=O	inactive
CCC1(c2ccccc2)NC(=O)N(CC(=O)Nc2ccc(OC)nc2)C1=O (centres undefined)	inactive
c1ccc(-c2cn3nc(-c4ccccc4)c(-c4ccccc4)nc3n2)cc1	inactive
Cc1cc[n+](-c2[nH]c(=O)sc2/C=N/NC([S-])=Nc2ccccc2)cc1	inactive
Cc1ccc(Nc2ccc([N+](=O)[O-])ccc2=O)cc1	inactive
CC1CCN(c2ccc3c(c2)S(=O)(=O)c2cccc(C(=O)NCc4cccc(F)c4)c2C3=O)CC1	inactive
CSCC(C)N1CCC(n2nccc2NC(=O)CCCc2ccccc2)CC1 (centres undefined)	inactive
CC(=O)c1ccc(N2C(=O)C3C(C2=O)C(C(=O)c2ccc(Cl)cc2)N2CCCC32)cc1 (centres undefined)	inactive
O=Cc1ccc2noc(-c3ccc(F)cc3)c2c1	inactive
CCN1CC=C2C(C#N)=C(N)C(C#N)(C#N)[C@H](c3cccc(OC)c3OC)[C@H]2C1	inactive
